Compound activity: PubChem BioAssay, Johns Hopkins Ion Channel Center
Most compounds without a hit are left out; they make up all but 1.6% or so of the library.
KCNQ2 inh – rat KCNQ2 potassium channel inhibitors, primary screen, cell-based, CHO-K1, FluxOR thallium flux, B-score; B-score at 10 µM; 310,000 tested, 1.1% active; Potassium voltage-gated channel subfamily KQT member 2 (Rattus norvegicus), O88943; 20 min; active compounds read low;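 active = fluorescence ratio B-score at most minus 3 library SDs, with starting brightness B-score within 2 library SDs, cut at about -5.5 in these data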
Target sequence (O88943 whole entry, looked up): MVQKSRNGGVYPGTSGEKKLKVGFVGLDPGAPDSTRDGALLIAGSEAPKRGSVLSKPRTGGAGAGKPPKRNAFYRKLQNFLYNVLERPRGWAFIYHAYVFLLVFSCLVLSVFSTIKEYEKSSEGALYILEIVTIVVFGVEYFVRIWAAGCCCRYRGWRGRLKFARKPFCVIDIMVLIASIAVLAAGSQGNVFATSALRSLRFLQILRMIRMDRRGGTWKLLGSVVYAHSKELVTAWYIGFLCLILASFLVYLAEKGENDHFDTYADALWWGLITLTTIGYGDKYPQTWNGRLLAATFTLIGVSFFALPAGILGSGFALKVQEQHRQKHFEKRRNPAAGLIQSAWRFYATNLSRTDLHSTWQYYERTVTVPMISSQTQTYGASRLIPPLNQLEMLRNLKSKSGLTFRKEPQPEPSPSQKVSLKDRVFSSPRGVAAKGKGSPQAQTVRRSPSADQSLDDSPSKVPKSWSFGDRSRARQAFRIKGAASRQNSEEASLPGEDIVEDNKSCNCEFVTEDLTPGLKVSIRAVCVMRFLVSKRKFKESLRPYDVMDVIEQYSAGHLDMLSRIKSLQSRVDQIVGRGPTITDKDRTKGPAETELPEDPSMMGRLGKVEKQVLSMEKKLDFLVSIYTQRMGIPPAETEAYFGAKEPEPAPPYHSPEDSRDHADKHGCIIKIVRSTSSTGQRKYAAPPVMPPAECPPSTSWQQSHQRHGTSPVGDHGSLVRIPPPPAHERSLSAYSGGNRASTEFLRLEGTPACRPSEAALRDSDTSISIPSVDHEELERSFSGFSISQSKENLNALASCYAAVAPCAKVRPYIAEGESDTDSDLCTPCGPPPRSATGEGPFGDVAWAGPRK
KCNQ2 pot – potentiators of rat KCNQ2 potassium channel; Potassium voltage-gated channel subfamily KQT member 2 (Rattus norvegicus), O88943; CHO-K1 KCNQ2, FluxOR thallium flux fluorescence; active compounds read high; B-score at 10 µM; 310,000 tested, 0.54% active;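 active = fluorescence ratio B-score at least 3 SD of library B-scores, with initial fluorescence B-score within 3 of them, cut at about 5.3 in these data; same plate scores as AID 2156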;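 note: B-score of peak minus minimum over baseline fluorescence ratio after K+ and Tl+ stimulus; positive B-score means potentiation of KCNQ2 with more thallium influx and brighter signal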
Kir21 conf inh – mouse Kir2.1 channel blockers, retest, confirmation, cell-based, FluxOR thallium flux, duplicate; shares compounds with KCNQ2 pot; 2,300 tested, 41% active; Kir2.1-expressing cells, FluxOR thallium flux fluorescence; active compounds read low; Tl flux remaining, % of negative control (active compounds read low), % at 10 µM;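 active = Primary-screen hit whose thallium flux fell at least 3 control SD below untreated wells in both duplicates, with normal baseline fluorescence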;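 note: 0% = blank wells without stimulus and 100% = stimulated no-compound controls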
HEK293 ctr – counter-screen for Kir2.1 inhibitors: effect in parental HEK293 cells; shares compounds with KCNQ2 pot; FluxOR thallium flux fluorescence; 0% = unstimulated blank wells; FluxOR signal as % of negative control (100 = no effect), % at 10 µM; 2,300 tested, 19% active; AID 2105;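 active = dye signal at least 3 control SD above or below untreated wells in both duplicates, raw fluorescence within 3, either direction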;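 note: percent is based on the flux ratio of peak minus minimum fluorescence over baseline F0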
CHO-K1 Tl ctr – nonspecific thallium flux increase in parental CHO-K1, confirmation, counter-screen for KCNQ2 potentiator project, cell-based, FluxOR thallium flux, duplicate; shares compounds with KCNQ2 pot; parental CHO-K1 cells, FluxOR thallium flux fluorescence; zero = vehicle mean+3SD, 100% = vehicle-minus-blank window; activity increase over 3SD of controls, % at 10 µM; 1,200 tested, 43% active;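 active = signal rise of at least 3 SD above the untreated control mean, in both duplicate wells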;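 note: counter screen of KCNQ2 potentiator hits so any rise reflects channel-independent effects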
KCNQ1 pot spec – human KCNQ1 channel potentiation off-target, confirmation, selectivity assay for KCNQ2 potentiator project, cell-based, CHO, FluxOR thallium flux; CHO KCNQ1 stable, FluxOR thallium flux fluorescence; beyond 3SD, as % of vehicle-control signal; 1,200 tested, 28% active; activation over 3SD threshold, % at 10 µM; shares compounds with KCNQ2 pot;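 active = fluorescence ratio rise of at least 3 SD of vehicle wells above their mean, in both replicate wells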;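 note: 0% = vehicle mean plus 3 SD and 100% = vehicle minus unstimulated blank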
KCNQ2 pot conf – rat KCNQ2 channel potentiators, confirmation, cell-based, CHO, FluxOR thallium flux, duplicate; shares compounds with KCNQ2 pot; CHO-KCNQ2 cells, FluxOR thallium flux fluorescence; potentiation, less the hit threshold, % at 10 µM; 1,200 tested, 68% active;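 active = fluorescence ratio rising 3 SD or more over the vehicle control mean in both replicates, plus primary screen hit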;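 note: peak minus minimum thallium fluorescence divided by baseline after K/Tl stimulus; 0% = vehicle mean plus 3 SD and 100% = vehicle minus unstimulated blank difference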
Kir2-1 sel – mouse Kir2.1 channel activation off-target, confirmation, selectivity assay for KCNQ2 potentiator project, cell-based, HEK293, FluxOR thallium flux | AID 2345, 2010 | shares compounds with KCNQ2 pot | 1,200 tested, 2% active | HEK293 Kir2.1, FluxOR thallium flux fluorescence | activity over 3SD threshold, % at 10 µM;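 active = fluorescence ratio rise of at least 3 SD above the vehicle-control mean, seen in both replicates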;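 note: 0% = vehicle mean plus 3 SD and 100% = vehicle minus no-stimulus blank window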
KCNQ2 W236L pot – potentiators of retigabine-insensitive KCNQ2 W236L, mechanism study for KCNQ2 potentiator project, cell-based, rat KCNQ2 W236L, CHO, automated patch clamp; shares compounds with KCNQ2 pot; automated patch clamp current; current increase over 3SD of negative controls (%), active compounds read high, % at 25 µM; 940 tested, 10% active; AID 2558, 2010;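 active = current increase at least 3 SD of the untreated controls above them in both duplicate recordings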
Active calls of the source: *; i = inactive; · = no result shown.

SMILES	KCNQ2 inh	KCNQ2 pot	Kir21 conf inh	HEK293 ctr	others
COc1cc(CN2CCN(C(c3ccccc3)c3ccccc3)CC2)cc(OC)c1OC	i	·	·	·
Cc1cc(Cl)cc(Br)c1OCCCNCC(C)O (configuration not stated)	i	1.3	27%*	i
O=C(NCc1ccccc1)c1ccc(-c2ccccc2F)o1	i	·	·	·
C=CCNC(=S)N1CCN(c2ncc(C(F)(F)F)cc2Cl)CC1	i	0.08	·	·
Cc1ccccc1CC(=O)NCC1CCCCC1	i	4.2	·	·
O=C(N/N=C/c1ccco1)c1cc(-c2ccc3ccccc3c2)n[nH]1	i	9.2*	i	i	CHO-K1 Tl ctr=54*;KCNQ1 pot spec=-13;KCNQ2 pot conf=32*;Kir2-1 sel=-27;KCNQ2 W236L pot=i
CCOC(=O)C1=C(C)NC(=O)NC1c1cn(-c2ccccc2)nc1-c1cccs1 (configuration not stated)	i	·	·	·
CN(C)C(=O)c1cc(F)ccc1Sc1cc(Cl)ccc1Cl	i	·	47%*	i
O=C(c1cc(-c2cccc(Br)c2)nc2ccccc12)N1CCCC1	i	·	·	·
Cc1ccc(N(CCC#N)C(=O)COC(=O)c2ccccn2)cc1	i	0.28	·	·
CC1=CC(C)(C)n2c(O)c(N=N)c3c(C)ccc1c32	i	5.3*	i	i	CHO-K1 Tl ctr=54*;KCNQ1 pot spec=-9;KCNQ2 pot conf=-15;Kir2-1 sel=-21
COc1ccc(NC2=Nc3cccc4cccc2c34)cc1OC	i	·	·	·
CCOc1cc(NS(=O)(=O)c2ccc(NC(C)=O)cc2)c(OCC)cc1NC(=O)c1cccs1	i	1.1	·	·
CN(C)c1nc(N)c([N+](=O)[O-])c(N2CCCCCC2)n1	i	1.3	·	·
CCc1cccc(N(C(=O)c2csnn2)C(C(=O)NC(C)(C)C)c2ccccn2)c1 (configuration not stated)	i	·	·	·
CSc1nnc(C)c(=O)n1COC(=O)/C=C/c1ccc2c(c1)OCO2	i	1.7	·	·
COc1ccc(S(=O)(=O)NCCSCc2ccco2)cc1Cl	i	0.75	58%*	i
CCCCn1c(=O)c(CCC(=O)OCC(=O)NCc2ccc(OC)c(OC)c2)nc2ccccc21	i	1.5	·	·
CC(/C=N/n1c(C2CCCCC2)n[nH]c1=S)=C\c1ccccc1	i	8.3*	i	i	CHO-K1 Tl ctr=92*;KCNQ1 pot spec=23*;KCNQ2 pot conf=-15;Kir2-1 sel=-26
Cc1ccc(N2CCN(C(=O)c3cn(CC4CCCCC4)nn3)C(C)C2)cc1 (configuration not stated)	i	·	·	·
COc1ccc(C(CCNCc2ccccc2)c2ccc(F)cc2)cc1 (configuration not stated)	i	·	·	·
Cc1ccc(S(=O)(=O)NCCCN2CCCC2)cc1	i	·	·	·
O=C(O)Cc1cc(I)c(Oc2ccc(O)c(I)c2)c(I)c1	i	9.9*	i	i	CHO-K1 Tl ctr=1.9*;KCNQ1 pot spec=19*;KCNQ2 pot conf=112*;Kir2-1 sel=-39;KCNQ2 W236L pot=i
COc1ccc(CN2CCNC(=O)C2CC(=O)NC2Cc3ccccc3C2)c(OC)c1 (configuration not stated)	i	0.06	·	·
Cc1nnc(NC(=O)c2nc(S(=O)(=O)Cc3ccccc3C)ncc2Cl)s1	i	12*	i	i	CHO-K1 Tl ctr=-14;KCNQ1 pot spec=62*;KCNQ2 pot conf=77*;Kir2-1 sel=-41;KCNQ2 W236L pot=35%*
SMILES	KCNQ2 inh	KCNQ2 pot	Kir21 conf inh	HEK293 ctr	others
Cc1cccc(C(=O)N2CCCC(N3CCN(c4cccc(Cl)c4)CC3)C2)n1 (configuration not stated)	i	0.04	·	·
COc1ccc(/C=N/c2sc3c(c2C#N)CCN(Cc2ccccc2)C3)c(O)c1	i	·	·	·
COc1cc(C(C(=O)NC2CCCCC2)N(CCN2CCOCC2)C(=O)C2COc3ccccc3O2)cc(OC)c1OC (configuration not stated)	i	·	·	·
Cc1cc(C)c2cc(C#N)c(N3CCCN(C(=S)NCCCN(C)C)CC3)nc2c1	i	·	50%*	i
O=c1c(Cc2c(F)cccc2Cl)c(O)ccn1Cc1ccc(F)cc1	i	·	·	·
CCOC(=O)N1CCC2(CC1)C(C#N)=C(N)OC1=C2C(=O)CC(C)C1 (configuration not stated)	i	0.15	·	·
N=c1n(CCN2CCCCC2)c2ccccc2n1CC(O)c1ccc(Cl)c(Cl)c1 (configuration not stated)	i	·	36%*	64%*
Cc1cc(C(C)(C)C)cc(C)c1Cn1c2[n+](c3ccc(C(F)(F)F)cc31)CCCCC2	i	·	46%*	i
CN(c1cccc(NC(=O)COc2ccc(Cl)cc2Cl)c1)S(C)(=O)=O	i	0.2	·	·
CC1=NN(C(N)=S)C(=O)C1N=Nc1ccccc1Cl (configuration not stated)	i	·	·	·
CC(=O)n1c(-c2ccccc2)c(CO)c2ccccc21	i	0.08	·	·
O=C(c1cc(-c2ccc(Cl)cc2)nc2ccccc12)N1CCOCC1	i	·	·	·
CCc1ccc(NC(=O)Cc2ccc(NC3=NC4CS(=O)(=O)CC4S3)cc2)cc1 (configuration not stated)	i	·	·	·
O=C(NCC1CCCO1)c1cc(-c2ccc(F)cc2)no1 (configuration not stated)	i	·	·	·
COc1ccc2oc(C(=O)OCC(=O)N3CCC(C)CC3)c(C)c2c1	i	4.6	·	·
